# Test results from PubChem BioAssay (NCI).
# The panel holds about 83,000 compounds, 20% with a hit somewhere; the sample as a whole holds those more often.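 Assay: single dose, 48 h. Readout: percent growth (0 = no net growth; negative = cell death). Active: <10.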 Values without a mark were called inactive. Calls of active or inactive are those of the source.
# How the values were obtained:
# Assay in all cases: NCI-60 one-dose screen, 48 h (100 = growth as untreated, 0 = no growth, -100 = all killed)
# Details in all cases: 10 µM unless noted
# K-562 leukemia = system: K-562 leukemia
# MALME-3M melanoma = system: MALME-3M melanoma
# MDA-MB-231 breast = system: MDA-MB-231 breast
# SF-268 CNS = system: SF-268 CNS
# SF-295 CNS = system: SF-295 CNS
# SF-539 CNS = system: SF-539 CNS
# UACC-257 melanoma = system: UACC-257 melanoma
# M14 melanoma = system: M14 melanoma
# HCT-15 colon = system: HCT-15 colon
# HT29 colon = system: HT29 colon
# SNB-75 CNS = system: SNB-75 CNS
# SNB-19 CNS = system: SNB-19 CNS
# U251 CNS = system: U251 CNS
# PC-3 prostate = system: PC-3 prostate
# SK-MEL-5 melanoma = system: SK-MEL-5 melanoma
# UACC-62 melanoma = system: UACC-62 melanoma
# LOX IMVI melanoma = system: LOX IMVI melanoma
# SK-MEL-28 melanoma = system: SK-MEL-28 melanoma
# RXF 393 renal = system: RXF 393 renal
Compound,growth (K-562 leukemia),growth (MALME-3M melanoma),growth (MDA-MB-231 breast),growth (SF-268 CNS),growth (SF-295 CNS),growth (SF-539 CNS),growth (UACC-257 melanoma) [%],growth (M14 melanoma) [%],growth (HCT-15 colon) [%],growth (HT29 colon),growth (SNB-75 CNS),growth (SNB-19 CNS) [%],growth (U251 CNS),growth (PC-3 prostate),growth (SK-MEL-5 melanoma),growth (UACC-62 melanoma),growth (LOX IMVI melanoma),growth (SK-MEL-28 melanoma) [%],growth (RXF 393 renal) [%]
COc1ccc(C(=O)COc2cccc(/C=C3\COc4ccc5ccccc5c4C3=O)c2)cc1,47.8%,72%,53.7%,83.8%,107%,16%,79.4,91.2,88.6,60.8%,-6.64% (active),66.9,68.3%,48.2%,67.6%,74.5%,57.6%,106,
Cc1ccc(S(=O)(=O)NCCN2c3nc4ccccc4cc3Sc3cc4ccccc4nc32)cc1,87.9%,128%,36.8%,52.4%,93.8%,11.7%,54.7,77.4,103,56.1%,-13% (active),64.3,34.4%,77.3%,82.7%,66.9%,66.5%,87.8,
COc1ccc(CNC(=O)c2c(C)n([O-])c3cc(F)c(F)cc3[n+]2=O)cc1,46.5%,111%,76.3%,88.7%,57.1%,96.9%,98,90.5,36.8,93%,93%,93.9,94.9%,94%,97.5%,87.7%,57.1%,93.7,
COc1ccc2c(c1)C(=Nc1cc(OC)c(OC)c(OC)c1)C(=O)N2,102%,90.8%,103%,98%,171%,103%,102,101,100,115%,104%,113,93%,77.5%,114%,88.8%,81.6%,90.2,
COc1ccc(CCN2C(=O)CCC3=C2CCCC3=O)cc1OC,106%,91.7%,89.9%,136%,112%,103%,,99.1,97.6,108%,82.3%,100,,96.6%,99.1%,105%,98.8%,108,113
O=C(Nc1ccc(Cl)cc1)Nc1nc2ccc(OC(F)(F)F)cc2o1,60.7%,128%,109%,123%,70.1%,104%,114,,77.5,84.7%,97%,93.2,83.1%,44.7%,90.8%,82.9%,103%,108,78.9
O=C(N/N=C/c1cccc(O)c1)c1ccc(C(F)(F)F)nc1Nc1cccc(C(F)(F)F)c1,5.13% (active),1.33% (active),-26.8% (active),17.6%,-39.3% (active),7.23% (active),19.6,35.7,,7.96% (active),-5.22% (active),26.2,2.76% (active),-8.91% (active),8.39% (active),0.893% (active),-18.2% (active),24.7,
O=C(N/N=C/c1ccc(Cl)cc1Cl)c1ccccc1Nc1cccc(C(F)(F)F)c1,35.3%,92.5%,48.9%,112%,24.4%,-93% (active),83.6,95.6,72.5,86.7%,78%,76.1,22.4%,60.5%,53.5%,65.6%,50%,92.2,
CCOC(=O)c1sc(NC(=O)COc2cccc(/C=C3\CCc4cc(OC)ccc4C3=O)c2)nc1C,5.6% (active),77.1%,89.2%,69.4%,90.3%,26.4%,84.2,89,56.5,39.6%,99.3%,58.4,41.1%,48.9%,44.1%,60.8%,48.8%,103,
CC(=O)Nc1cc(C(c2ccccc2)c2ccccc2)cc(C(c2ccccc2)c2ccccc2)c1C,35.3%,75.2%,69.8%,53.5%,54.9%,77.3%,64.8,,50.5,47.8%,34.2%,71.4,46.8%,15.4%,45.6%,50%,53%,56.8,
COc1ccc(C(=O)COc2cccc(/C=C3\CSc4ccc(Cl)cc4C3=O)c2)cc1,22.1%,,76.2%,91%,95.9%,104%,89.3,102,70.4,72.2%,99.3%,91.3,71.1%,61.9%,67.2%,71.8%,33.1%,114,
c1ccc2nc(N/N=C3\CCCCC3C3CCCCC3)ccc2c1 (centres undefined),12.3%,46.6%,60.8%,66.8%,25.9%,58.8%,72.1,72.1,33.5,26.6%,70.2%,76,41.6%,14%,39.7%,50.8%,23.4%,62.6,
O=C(Nc1nc2ccc(OC(F)(F)F)cc2s1)c1ccc(F)cc1,9.01% (active),10.9%,27.1%,8.27% (active),4% (active),21.5%,22.3,37.3,12,15.7%,73.7%,12.3,6.58% (active),12.4%,-7.36% (active),7.77% (active),11.3%,33.5,48.5
O=C(COc1cccc(/C=C2\Cc3ccccc3C2=O)c1)c1ccc(Cl)cc1,100%,90%,84.1%,117%,124%,95.6%,96.4,105,160,69.6%,101%,96.5,125%,90.3%,89.4%,91.4%,128%,104,
